Experimental data taken from PubChem BioAssay AID1847 (The Scripps Research Institute Molecular Screening Center, 2009).
In all, about 2,300 compounds went through this assay and about 1,100 (48%) were called active. So high a share suggests a set chosen from earlier hits. A selection follows. Values without a mark were called inactive.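 The calls were made as follows: active = inhibition above the mean inhibition of all tested sample wells plus 3 SD (cut at about 10% in these data); inactive = the rest.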

The compounds below were run against Luciferin 4-monooxygenase (Photinus pyralis) (UniProt P08659) (assay: firefly luciferase inhibitors, HSP90 counter-screen, confirmation, artefact control for HSP90 inhibitor project, biochemical, luminescence, triplicate (AID 1847;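 also: 0% = DMSO with luciferase and 100% = wells lacking luciferase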)). Conditions: purified native firefly luciferase, at 5.9 µM, active compounds read high.
Luciferin 4-monooxygenase (Photinus pyralis), sequence (P08659 whole entry, looked up): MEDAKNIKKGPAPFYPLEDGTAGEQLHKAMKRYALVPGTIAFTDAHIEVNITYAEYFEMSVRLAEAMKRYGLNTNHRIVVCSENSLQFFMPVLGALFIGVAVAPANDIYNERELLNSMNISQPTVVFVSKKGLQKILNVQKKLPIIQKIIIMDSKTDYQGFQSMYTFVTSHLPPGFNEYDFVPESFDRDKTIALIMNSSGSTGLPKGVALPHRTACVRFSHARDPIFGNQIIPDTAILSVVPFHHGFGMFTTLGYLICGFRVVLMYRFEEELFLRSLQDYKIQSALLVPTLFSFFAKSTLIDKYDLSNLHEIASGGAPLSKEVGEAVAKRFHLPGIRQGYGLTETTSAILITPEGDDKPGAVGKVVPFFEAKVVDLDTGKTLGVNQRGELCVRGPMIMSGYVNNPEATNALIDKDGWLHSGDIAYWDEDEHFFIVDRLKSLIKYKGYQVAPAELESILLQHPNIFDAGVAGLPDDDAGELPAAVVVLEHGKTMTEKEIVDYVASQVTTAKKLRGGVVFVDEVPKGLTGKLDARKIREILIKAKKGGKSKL
In the case of `COc1cccc(-c2nc3ccc(N4CCN(C)CC4)cc3[nH]2)c1`, the inhibition is reported as 38.9% (active).
`O=c1c2ccccc2nc(/C=C/c2ccco2)n1-c1ccccc1O` was tested, and the inhibition was 4.47%.
